POLH inh – DNA polymerase eta (human) inhibition; Q9Y253; AID 588591; recombinant Pol eta, fluorescent DNA replication assay; Potency, µM (doses to about 114 µM), for the others: at the top dose activity change, negative = inhibition, usual class: inhibitors; actives 1.2% (n = 390,000); note: potency is the fitted concentration of half-maximal effect; % is set by controls: 0 for no effect and ±100 for the full control effect
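Fluorescent replication assay: 50 nM final substrate added after a 15 min room-temperature compound preincubation with 10 nM enzyme. Signal taken at 0 min and again at 10 min.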
POLB inh – DNA polymerase beta (human) inhibition. actives 1.3% (n = 340,000). Pol beta primer extension/strand displacement, fluorescence kinetic. AID 485314. Potency, µM (doses to about 114 µM), for inactives: at the top dose activity change, negative = inhibition, hits mostly inhibitors; note: potency is the fitted concentration of half-maximal effect; % is set by controls: 0 for no effect and ±100 for the full control effect
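Values derive from four-parameter Hill fits of normalized kinetic data: reads at 0 and 10 min following addition of 50 nM substrate to 10 nM Pol beta preincubated 15 min with compound.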
WRN inhibitor – WRN helicase (human) inhibition. Potency, µM (highest dose often 114 µM), for the others: at the highest dose activity change, negative = inhibition, hits mostly inhibitors. AID 651768. actives 0.46% (n = 360,000). Q14191. WRN helicase unwinding, fluorescent forked duplex, kinetic; note: potency is the fitted concentration of half-maximal effect; % is set by controls: 0 for no effect and ±100 for the full control effect; nearly all actives have a fitted effect of over 55% in size
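WRN at 20 nM final was preincubated with compound for 15 min at room temperature; reaction started with 100 nM forked duplex oligonucleotide carrying fluorophore and quencher plus 2 mM ATP (final). Unwinding followed kinetically by red fluorescence (ex 525/em 598 nm).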
POLI inh – inhibitors of human DNA polymerase iota. actives 1% (n = 390,000). Potency, µM (titrated, usually from 115 µM), for inactives: top-dose activity, negative = inhibition, actives largely listed as inhibitors. AID 588590. Q9UNA4. Pol iota fluorescent replication assay, 10 min; note: potency is the fitted concentration of half-maximal effect
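Fluorescent replication assay read twice, at 0 min and 10 min after adding 50 nM (final) substrate. Enzyme (10 nM) and compounds were first incubated 15 min at room temperature; enzyme-free buffer wells were negative controls.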
Pol kappa inh – DNA polymerase kappa (human) inhibition; actives 0.53% (n = 400,000); AID 588579; Potency, µM (top dose mostly 107 µM), inactives show at the top dose activity, negative = inhibition, usual class: inhibitors; purified Pol kappa, fluorescent DNA synthesis assay, 10 min; note: potency is the fitted concentration of half-maximal effect; % is set by controls: 0 for no effect and ±100 for the full control effect
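Readout: fluorescence, taken kinetically at 0 and 10 min. Conditions: 10 nM Pol kappa, 15 min RT compound preincubation, 50 nM substrate final. Controls: enzyme-free buffer wells.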
PI5P4Ka inh – PI5P4K alpha (human) kinase inhibition; P48426; PI5P4Kalpha enzyme, ADP-Glo luminescence, 60 min; stronger effect = lower value; max response, %; actives 1.2% (n = 330,000); active = max response of -50% or lower; inconclusive = between -30% and -50%; inactive = -30% or higher; note: value at the top dose of about 77 µM; % is set by controls: 0 for no effect and ±100 for the full control effect
Target sequence (P48426 whole entry, looked up): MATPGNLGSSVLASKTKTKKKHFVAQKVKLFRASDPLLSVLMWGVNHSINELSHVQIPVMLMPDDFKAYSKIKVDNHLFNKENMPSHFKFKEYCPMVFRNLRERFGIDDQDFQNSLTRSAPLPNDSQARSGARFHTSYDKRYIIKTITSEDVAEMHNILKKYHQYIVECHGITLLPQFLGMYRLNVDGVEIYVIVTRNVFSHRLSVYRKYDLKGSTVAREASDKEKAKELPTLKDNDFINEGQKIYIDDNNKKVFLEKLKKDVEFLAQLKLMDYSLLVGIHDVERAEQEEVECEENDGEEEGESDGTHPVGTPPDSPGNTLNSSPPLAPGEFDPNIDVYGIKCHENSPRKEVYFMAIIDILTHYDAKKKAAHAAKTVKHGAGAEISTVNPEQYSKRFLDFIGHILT
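Human PI5P4Kalpha with substrate in 0.038 M HEPES pH 7.4, 0.28 mM EGTA, 0.1% CHAPS, 5% DMSO; reaction started with 5 microM ATP (final), 60 min at room temperature. ADP formed read by ADP-Glo luminescence.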
* hit, by the source's call; u = inconclusive; x = no result given; ! = not active in a repeat; [ ] = dose if it differs, or a comment. Rows were chosen to be rich in hits. Some 2.8% of all compounds tested hit in one or more screens of this group. Unless noted, calls come from the whole dose curve; as a rule, active = well fitted curve in the direction sought with a large enough effect; inconclusive = small, poorly fitted or top-dose-only effect, or another doubt; inactive = no such curve, though single readings can be large; an effect the other way counts as inactive or inconclusive.

SMILES | POLH inh | POLB inh | WRN inhibitor | POLI inh | Pol kappa inh | PI5P4Ka inh
COCCN(CCOC)Cc1c(O)ccc2c1O/C(=C\c1ccco1)C2=O | u | 10µM* | 1.7%[11.6 µM] | u | u | -8.4
C[C@@H]1CN([C@@H](C)CO)C(=O)c2cc(Br)cnc2O[C@H]1CN(C)C(=O)c1ccncc1 | -3.2% | x | -0.4% | x | x | 7.7
COC(=O)c1c(C)sc(-c2c(-c3ccc(F)cc3)[nH]c3[nH]c(=O)[nH]c(=O)c23)c1O | x | 56.2µM* | x | u | u | x
Cc1c(NS(=O)(=O)c2cccc(C(=O)O)c2)c(=O)n(-c2ccccc2)n1C | -9.0% | 73.4% | 8.2% | 50.1µM*! | -1.3% | -0.4
Cc1c(C)c2c(C)nn(-c3ccccc3)c2[nH]c1=O | -17.6% | 14.2% | -0.8% | 27.4% | -7.0% | 2.8
Cc1ccc(S(=O)(=O)N(Cc2ccccc2)c2ccccc2C(=O)N2CCCCC2)cc1 | -21.2% | 21.3% | 0.8% | 14.0% | -1.4% | 1.0
COc1ccc(C2CC(c3ccccc3)Oc3ccc(OC)cc32)cc1 (centres undefined) | x | x | x | -22.7% | -9.1% | x
CCCN(CC(=O)Nc1ccccc1C)C(=O)c1cccc(-n2cnnn2)c1 | -14.2% | 11.9% | -10.7% | 15.3% | -11.9% | 4.3
COc1ccc(/C=C/C(=O)c2ccc([N+](=O)[O-])o2)cc1OC | u | x | -21.8% | 8.91µM* | 5.2% | -1.6
O=C(CSc1nnc(Cc2csc(Nc3cccc(Cl)c3)n2)o1)N1CCc2ccccc21 | u | 1.0% | -35.5% | 79.4µM* | -27.9% | -25.0
N#C/C(=C/c1cn[nH]c1-c1ccc(Br)cc1)C(=O)O | -4.9% | -3.9% | u | 48.2% | 3.4% | -76.4*
Cc1cc(C)nc(N(C#N)Cc2cccc(Cl)c2)n1 | -8.3% | 3.5% | -5.8% | 15.6% | -14.2% | 3.5
Cn1c(=O)c2[nH]c(Br)nc2n(C)c1=O | x | x | x | x | 1.5%[19.4 µM] | x
COc1cc(CNc2ccc(O)cc2)cc(Br)c1OCc1ccccc1F | -17.1% | -29.1% | u | 28.2µM* | -36.4% | 0.8
O=C(O)c1ccc(CSc2nc(-c3ccc(Cl)cc3)cc(C(F)(F)F)n2)cc1 | -7.1% | 89.1µM* | -30.8% | u | -12.8% | x
O=C(CSc1ccc(-c2ccco2)nn1)NC1CCCCC1 | u | 22.4µM* | -28.3% | u | u | u
Cc1ccc(C(=O)OCC(=O)NCCc2ccc(S(N)(=O)=O)cc2)o1 | u | x | -25.5% | -13.3% | -32.7% | -12.2
O=[N+]([O-])c1ccc(N2CCSCC2)cc1 | -6.5% | 4.5% | -2.0% | 27.6% | -10.4% | -1.2
COc1ccccc1C1CC(=O)Oc2cc3c(cc21)OCO3 (centres undefined) | x | x | x | x | 14.1µM* | x
CC(=C1SC(=S)NC1=O)c1ccccc1 | 3.5% | x | -10.5%[11.6 µM] | 89.1µM* | -10.0% | -53.9*
O=C(NNC(=O)c1ccc(NC(=O)c2ccccc2)cc1)c1ccc(F)cc1 | -14.8% | u | -5.6% | u | -12.0% | 4.6
CCOc1ccc(/C=C2\SC(=S)N(CC(=O)N(CCO)C(C)(C)C)C2=O)cc1 | -23.8% | 3.2% | -3.3% | 51.2% | -19.8% | 2.8
CCOc1ccc(N2CC(c3nc4ccccc4n3CCCOc3ccccc3)CC2=O)cc1 (centres undefined) | -30.2% | 0.5% | x | 20.1% | 6.0% | x
O=C(COC(=O)c1ccccc1OCc1ccccc1Cl)NC1CC1 | -3.0% | 20µM* | 5.1% | 12.8% | -1.2% | 4.8
CCOC(=O)N1CCN(S(=O)(=O)c2ccc(F)c(C(=O)Nc3cccc(Cl)c3C)c2)CC1 | 3.8% | -1.6% | 0.0% | 11.2% | -4.2% | 2.0
Cc1ccc(S(=O)(=O)N/N=C\c2ccc([N+](=O)[O-])o2)cc1 | 10.8% | -3.1% | -4.0% | u | -14.6% | x
